# Laboratory results: PubChem BioAssay AID449762 (Southern Research Specialized Biocontainment Screening …, 2010)
# The campaign covered roughly 330,000 compounds. About 1,900 (0.58%) were called active. Inconclusive results (about 4%) are left out. Not all results are given here. Entries with a potency or affinity are not part of this list. Unmarked numbers belong to inactive results. Cut-off read from the data, not from the text of the source: inconclusive = inhibition above about 70% without an active follow-up result; inactive = below that.
# Assay: M. tuberculosis growth inhibition, HTS (AID 449762);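 note: bacterial growth assessed after seven days of incubation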
# Conditions: M. tuberculosis H37Rv growth inhibition, 7H9 media; at 25 µM; hits give high values
row,SMILES,inhibition [%]
1,Cc1ccc(-c2nc3ccccc3s2)cc1NC(=S)NC(=O)/C=C/c1ccco1,-2.81
2,Cc1ccc(-c2nc3ccccc3o2)cc1NC(=S)NC(=O)/C=C/c1ccco1,-10.3
3,CCOC(=O)[C@H]1[C@H]2COc3ccccc3[C@@H]2N2C(=O)c3cc(F)c(F)cc3NC(=O)[C@@]12C,-2.93
4,CC(C)NS(=O)(=O)c1ccc(OCC(=O)NCC2CCCO2)c(Cl)c1 (stereo unspecified),-3.59
5,COc1ccc(NC(=O)c2c(Cl)nc3ccccn23)cc1,9.69
6,CC(C)(C)c1ccc(C(=O)OCCNC(=O)c2c(Cl)nc3ccccn23)cc1,-5.57
7,CSc1ccccc1C(=O)N1CCN(c2cccc(Cl)c2)CC1,-1.96
8,O=S1(=O)CCC(n2ncc3c2/C(=C/c2ccccc2)CC3)C1 (stereo unspecified),4.34
9,Cn1c(CNC(=O)c2ccco2)nnc1SCC(=O)c1ccc(F)cc1,-2.19
10,O=C(Nc1ccccc1)C1=C[C@@H](C2CC2)C[C@@H](OCc2ccc(CO)cc2)O1,5.14
11,O=C(Nc1ccccc1)C1=C[C@H](C2CCCCC2)C[C@H](OCc2ccc(CO)cc2)O1,8.7
12,O=C(c1cc(-c2ccncc2)nc2ccccc12)N1CCN(Cc2ccccc2)CC1,-9.48
13,Cc1ccccc1CN1CCN(C(=O)c2cc(-c3ccncc3)nc3ccccc23)CC1,12.1
14,C[C@H]1CC[C@]2(O[C@H](CCO)C[C@H](O)[C@H]2O)O1,3.36
15,O=C(Nc1cc(F)ccc1F)C1CCCO1 (stereo unspecified),-6.27
16,Cc1ccc(C(=O)Nc2ccc([N+](=O)[O-])cn2)o1,-6.44
17,C=CCc1c(C)nc(SC)nc1Nc1ccc(C(=O)O)cc1,-7.64
18,C=CCc1c(C)nc(SC)nc1Nc1ccc(C)cc1,56
19,Cc1cccc(C(=O)NCc2nnc(SCC(=O)N3CCN(c4ccccc4)CC3)n2C)c1,0.25
20,CSc1ncc(C(=O)Nc2ccccc2Cl)c(C)n1,6.57
21,CSc1ncc(C(=O)Nc2ccccc2C)c(C)n1,58.1
22,Cc1ccc(NC(=O)COC(=O)CCn2c(C)csc2=O)cc1S(=O)(=O)N1CCOCC1,-2.47
23,O=[N+]([O-])c1ccc(Nc2ccc(Cl)cc2)nc1,25.4

row,SMILES,inhibition [%]
1,O=C(O)c1ccc(Nc2ncc([N+](=O)[O-])cc2[N+](=O)[O-])cc1,3.64
2,O=C(COC(=O)c1ccccc1Br)Nc1ccc2[nH]c(=O)[nH]c2c1,-0.67
3,Cc1ccc(C)c(-c2csc(NC(=O)C3=COCCO3)n2)c1,65
4,CS(=O)(=O)c1ccccc1-c1nnc(NC(=O)C2=COCCO2)o1,0.09
5,Cc1c(NS(=O)(=O)c2cccc(C(=O)OCC(=O)N(C)C3CCCCC3)c2)c(=O)n(-c2ccccc2)n1C,-13.2
6,S=C(NCc1cccnc1)NCc1cccnc1,-1.16
7,NC(=S)NCc1cccnc1,-5.18
8,CCCOc1ccc(C(=O)NCc2cccnc2)cc1,1.16
9,CCOc1ccc(C(=O)NC(=S)NCc2cccnc2)cc1,-0.27
10,C[C@H](CO)N1C[C@H](C)[C@@H](CN(C)S(=O)(=O)c2cn(C)cn2)Oc2ccc(NC(=O)Nc3ccc4c(c3)OCO4)cc2C1=O,3.14
11,COc1cccc(C2=NN(C(=O)c3ccc(C)o3)C(O)(C(F)(F)F)C2)c1 (stereo unspecified),3.82
12,Cc1coc2cc3oc(=O)c(CCC(=O)NCCCN4CCCC4=O)c(C)c3cc12,-8.05
13,CN(C(=S)Nc1ccc(F)cc1)C1(c2ccccc2Cl)CCCCC1=O (stereo unspecified),-2.19
14,O=C(O)COc1ccccc1/C=N/NC(=O)C(O)c1ccccc1 (stereo unspecified),-3.84
15,c1ccc2c(-c3csc(-c4ccncc4)n3)c[nH]c2c1,2.11
16,Brc1ccc(-c2csc(-c3c[nH]c4ccccc34)n2)cc1,20.1
17,CCCC(C)NC(=O)COC(=O)c1ccc(Cl)c(S(N)(=O)=O)c1 (stereo unspecified),-0.98
18,N#CCOC(=O)c1c2c(nc3ccccc13)CCC2,1.84
19,C=CCN(CC=C)C(=S)NC(=O)/C=C/c1ccccc1,-2.7
20,CN(Cc1ccccc1)C(=S)NC(=O)c1ccc(-c2ccccc2)cc1,26.7
21,O=C(/C=C/c1ccc(OC2CSC2)cc1)c1ccc(Cl)cc1,11.9
22,COc1cccc(-c2nn(C)c3sc(C(=O)Nc4ccc5c(c4)OCCO5)cc23)c1,3.01
23,COCCNC(=O)c1cc2c(-c3ccccc3F)nn(C)c2s1,12.7

row,SMILES,inhibition [%]
1,COc1ccc(C2/C(=C(/O)c3ccc(F)cc3)C(=O)C(=O)N2CCCN2CCOCC2)cc1OC (stereo unspecified),-2.8
2,Cn1c(C(F)(F)F)nc2c(=O)oc3ccccc3c21,66.9
3,Cc1nc2c(=O)oc3ccccc3c2n1-c1ccccc1,-4.41
4,COc1cc(Cl)ccc1NC(=S)N(CCCN1CCOCC1)Cc1cn(C)c2ccccc12,-4.57
5,O=C(Nc1ccc(Oc2ccc3c(c2)C(=O)N(c2ccc(O)cc2)C3=O)cc1)c1cccs1,2.92
6,COCCNc1nc(-c2cc(C(=O)Nc3ccccc3)on2)cc(C(C)C)n1,14.4
7,CCCNc1nc(C)cc(-c2cc(C(=O)Nc3ccccc3)on2)n1,28.1
8,COC(=O)C1CCCCN1C(=O)CCc1nnc(CCc2c[nH]c3ccccc23)o1 (stereo unspecified),0.08
9,COCCNC(=O)c1ccc(N2CCC3(CC2)OCCO3)c([N+](=O)[O-])c1,-3.57
10,CCCCNC(=O)c1ccc(N2CCC3(CC2)OCCO3)c([N+](=O)[O-])c1,-3.04
11,N#C[C@@H]1[C@@H]2C(=O)N(c3ccc4c(c3)OCCO4)C(=O)[C@@H]2C2c3ccccc3C=CN21 (stereo partly specified),-6.97
12,CCn1c(SCC(=O)Nc2cc(C(C)(C)C)nn2-c2ccccc2)nnc1-c1cccs1,-2.18
13,COc1cccc(N2CCN(C(=O)CCCCCNc3nc(=S)[nH]c4ccccc34)CC2)c1,13.8
14,O=C(C1CCC(CNc2nc(=S)[nH]c3ccccc23)CC1)N1CCN(c2ccccn2)CC1 (stereo unspecified),6.46
15,CCOC(=O)c1ccc(-c2c(-c3ccccc3OC)sc3cc4c(cc23)OCO4)cc1F,6.83
16,O=C(Cc1c(F)cccc1Cl)Nc1ccc(S(=O)(=O)N2CCOCC2)cc1,-7.05
17,CCOC(=O)N1CCN(C(=O)CNC(=O)c2nn(-c3ccc(OC)c(Cl)c3)c(=O)c3ccccc23)CC1,7.01
18,CCOC(=O)CNC(=O)CNC(=O)c1nn(-c2ccc(OC)c(OC)c2)c(=O)c2ccccc12,23.4
19,O=C(c1ccccc1N(Cc1ccccc1)S(=O)(=O)c1ccccc1)N1CCOCC1,-3.28
20,Cn1c(=O)n(C)c2cc(NC(=O)COc3ccc(F)cc3)ccc21,-1.78
21,O=C1CCN(CCc2ccccc2)CCN1[C@H](CSc1ccccc1)c1ccccc1,21.9
22,CC(O)CNc1nc2sc3c(c2c(=O)n1CCc1ccccc1)CCCCC3 (stereo unspecified),-3.46
23,c1ccc2c(c1)ncn2-c1ncnc2sc3c(c12)CCCC3,7.95

row,SMILES,inhibition [%]
1,O=C(COc1ccccc1Cl)Nc1ccc2c(c1)C(=O)NC2=O,-3.92
2,CCOC(=O)COc1ccc2c(c1)C(=O)CC(C)(C)O2,54.7
3,CC1(C)CC(=O)c2cc(OCC(=O)NCc3cccnc3)ccc2O1,-4.88
4,COc1ccc2c(c1OC)C(=O)N1C2SC(C)(C)[C@H]1C(=O)NC(C)C (stereo partly specified),-6.91
5,COc1ccc(-c2cc3nc(C)n(N)c(=O)c3s2)cc1,-2.06
6,COc1ccc(-c2cc3nc[nH]c(=O)c3s2)cc1,65.4
7,COc1ccc(CC(=O)Nc2nc(C)cs2)cc1OC,0.84
8,O=C(C1CCC(=O)N(C2CCCCCC2)C1)N1CCN(c2ccccc2Cl)CC1 (stereo unspecified),1.52
9,Cc1ccccc1N1CCN(C(=O)C2CCC(=O)N(C3CCCC3)C2)CC1 (stereo unspecified),2.89
10,CN(C)S(=O)(=O)c1ccc(C(=O)/C=C/c2cccnc2)cc1,18.5
11,Cc1cccc2c1N(CCOc1ccc(C(C)(C)C)cc1)C(=O)C2=O,4.9
12,Cc1ccc(OCCCN2C(=O)C(=O)c3cccc(C)c32)cc1,9.09
13,COc1ccc(N2CCN(C(=O)CCc3nnc4ccc(N5CCOCC5)nn34)CC2)cc1,-1.82
14,CCOc1cc(N)c(Cl)cc1C(=O)NCC1CN(Cc2ccc(F)cc2)CCO1 (stereo unspecified),-1.66
15,COc1cc(N)c(Cl)cc1C(=O)NC1CN2CCC1CC2 (stereo unspecified),4.28
16,COc1ccc(S(=O)(=O)N2CCOC2CNC(=O)C(=O)NCc2ccco2)cc1 (stereo unspecified),0.26
17,CCC(C)Nc1nc(Cl)nc(NCCOc2ccccc2)n1 (stereo unspecified),5.37
18,O=C(CCC(=O)N(CC(=O)NC1CCCCC1)CC1CCCO1)Nc1nccs1 (stereo unspecified),-1.08
19,Cc1c(Cl)cccc1NC(=O)c1cc(-c2ccco2)on1,3.35
20,O=C(Nc1cccnc1Cl)c1cc(-c2ccc(Cl)cc2)on1,5.26
21,O=[N+]([O-])c1ccc(-c2cnc(SCc3ccccc3Cl)[nH]2)cc1,-2.76
22,COc1ccccc1CSc1ncc(-c2ccc([N+](=O)[O-])cc2)[nH]1,-2.06
